Hits are enriched below; roughly 3% of the tested compounds scored in any of these assays.
Nrf2 activator: Nrf2 pathway activation; AREc32 ARE-luciferase reporter (MCF7-derived line), luminescence, 24 h; Potency, µM (series often up to 46.1 µM), inactives show at the highest dose activation, most hits filed as activators; actives 0.31% (n = 410,000); also: potency is read from the fitted curve at half-maximal effect; % of control where 0% means no effect; nearly all actives have a fitted effect of over 65% in size
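For detection, Steady-Glo was added and plates sat 30 min at RT; before that, AREc32_Fluc cells grown overnight in OPTI-MEM/5% FBS had been treated with 23 nL compound for 24 hr at 37 deg C.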
D3 ag: D3 dopamine receptor (human) agonism. P35462. D3R DiscoveRx beta-arrestin cells, luminescence, 90 min. max activation, %. actives 0.58% (n = 410,000); in the data active = max activation above about 30%; also: 0% is about no effect
Target sequence (P35462 whole entry, looked up): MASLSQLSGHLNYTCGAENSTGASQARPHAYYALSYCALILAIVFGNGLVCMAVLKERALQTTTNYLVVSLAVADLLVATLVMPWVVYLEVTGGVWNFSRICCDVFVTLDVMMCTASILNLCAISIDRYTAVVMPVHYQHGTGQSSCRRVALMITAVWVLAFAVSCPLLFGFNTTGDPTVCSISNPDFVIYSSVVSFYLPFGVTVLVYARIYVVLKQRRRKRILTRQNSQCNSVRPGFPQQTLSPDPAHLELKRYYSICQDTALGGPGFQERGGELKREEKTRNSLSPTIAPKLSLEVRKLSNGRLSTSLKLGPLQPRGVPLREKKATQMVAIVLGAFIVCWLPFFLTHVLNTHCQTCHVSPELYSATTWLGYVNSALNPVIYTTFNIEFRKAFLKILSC
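Agonist mode: compounds and dopamine controls were applied to plated cells for 90 min at 37 degrees C after an overnight attachment at 1500 cells/well. Luminescent read-out followed 30 - 60 minutes at room temperature with DiscoveRx detection reagent.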
GRP78 ERSR act: induces the endoplasmic reticulum stress response in human glioma cells; U87-MG GRP78 promoter luciferase reporter, 16 h; Potency, µM, for the others: top-dose activation, hits mostly activators; actives 0.02% (n = 420,000); AID 602332; also: potency is read from the fitted curve at half-maximal effect; series mostly up to about 76 µM; % of control where 0% means no effect; nearly all actives have a fitted effect of over 35% in size
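ERSR induction read as luciferase luminescence (Bright-Glo, 10 min at room temperature) in stably transfected human U87-MG glioma cells exposed to compounds for 16 h, using GRP78 as sensor.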
DRD3 antagonist: antagonists of human D3 dopamine receptor; AID 652054; actives 2.5% (n = 360,000); D3R cells, DiscoveRx beta-arrestin luminescence, antagonist mode; active compounds read low; P35462; max response, negative = inhibition, %; in the data active = max response below about -50%; inconclusive = no clear call, values can overlap the other calls; also: % is scaled to controls: 0 for no effect and ±100 for the full control effect
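Cells plated overnight at 1500 cells/well, then exposed to library compounds with dopamine controls for 90 minutes at 37 degrees C. DiscoveRx reagent added for 30–60 minutes at room temperature; luminescence read, quantitative HTS format.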
An asterisk follows results filed as active; u = inconclusive; x = no result shown; ! = a repeat was not active; [ ] = another dose, or the depositor's remark. Unless noted, calls follow the shape of the dose curve; as a rule, active = well fitted curve in the direction sought with a large enough effect; inconclusive = small, poorly fitted or top-dose-only effect, or another doubt; inactive = no such curve, though single readings can be large; an effect the other way counts as inactive or inconclusive.

SMILES | Nrf2 activator | D3 ag | GRP78 ERSR act | DRD3 antagonist
CC(C)(C)c1ccc(CN2C3=NCCCN3c3ccccc32)cc1 | 4% | -1 | -11% | -63*
Cc1c(CN(C)CCc2ccccc2)c(=O)n(-c2ccccc2)n1C | -1% | -29 | -6% | -77*
CCOC(=O)c1ccc(NC(=S)N(CCN2CCCCCC2)Cc2cccs2)cc1 | 0% | -16 | -3% | -75*
COc1ccc(OC)c(NC(=O)CN2CCC(C(=O)c3ccc(C)cc3)CC2)c1 | -1% | -12 | -3% | u
O=C(/C=C/c1ccc(Cl)cc1Cl)n1cccn1 | 19% | 0 | 2% | -59*
Cc1ccccc1OCC(=O)Nc1c(C)ccc2nsnc12 | 5% | 22 | -4% | x
CCN1/C(=C/c2ccc3ccccc3[n+]2CC)C=Cc2ccccc21 | -2% | -10 | -12% | -52*
CCOc1ccc2c(c1)c(=O)c(S(=O)(=O)c1ccccc1)cn2CC(=O)Nc1ccccc1OC | 0% | -2 | -2% | x
Cc1ccc(-c2ccc(/C=N/N=C3/NC(=O)C(CC(=O)O)S3)o2)c([N+](=O)[O-])c1 (configuration not stated) | 0% | -3 | 0% | -79*
Cc1ccc(C(C)C)c(OCc2nn(CC(=O)c3ccc(Cl)cc3)c3[n+]2CCCCC3)c1 | -3% | -16 | -17% | -52*
CCCCCCSc1cc(-c2nc3cc(C)ccn3c2NCCCC)ccc1OC | 0% | -26 | 0% | 54
CCOC(=O)C1CCN(CC(=O)Nc2c(C(=O)OC)[nH]c3ccc(Cl)cc23)CC1 | 4% | 13 | -10% | -3
CC1CCCN(C/C=C/c2ccccc2[N+](=O)[O-])C1 (configuration not stated) | -1% | -50 | -1% | -91*
CC(NC(=O)c1cnn2c1NC(=C1CC1)C=C2C(F)F)c1ccncc1 (configuration not stated) | x | x | -4% | x
CCCS(=O)(=O)N1CCC(C(=O)NCCN2CCC(Cc3ccccc3)CC2)CC1 | 0% | 5 | -2% | -57*
CCCCN(C=O)c1c(CC)nc2c(OCC(=O)N3CCOCC3)cccn12 | 0% | -7 | -3% | 0
COc1ccc(/C=C/C(=O)Nc2ccc(OC)nc2)cc1 | 4% | 8 | 3% | 3
CCn1c(-c2cccc(OC)c2)nc2cc(NC(C)=O)cc(C(=O)N3CCCC(C(C)=O)C3)c21 (configuration not stated) | x | x | -3% | x
CCn1ccc(C(=O)Nc2ccccc2Cl)n1 | 11% | -10 | -4% | -96*
COc1cccc(CN(C)C(=O)c2cc(-c3ccc(OC)c(OC)c3)nc3ccccc23)c1 | 5% | 34* | -2% | 39
CCN(CC)c1ccc(/C=C/C2=C3C=CC=CC3NC=C2)cc1 (configuration not stated) | x | x | 0% | x
Fc1ccc(C(c2nnnn2Cc2ccco2)N2CCN(C3CCCCC3)CC2)cc1 (configuration not stated) | 0% | -1 | -4% | u
O=C(c1ccc([N+](=O)[O-])cc1[N+](=O)[O-])N1CCc2ccccc21 | -1%[9.22 µM] | -13 | -3% | -51*
O=C(Cn1cnc2c(OCc3ccccc3)ncnc21)NCc1ccccn1 | 1% | 0 | -1% | -67*
CC(=O)c1ccc(NC(=O)CCNS(=O)(=O)c2cccc3nonc23)cc1 | -1% | -2 | -2% | -15
SMILES | Nrf2 activator | D3 ag | GRP78 ERSR act | DRD3 antagonist
O=C(CCN1C(=O)COc2ccccc21)NCCCN1CCc2ccccc2C1 | 0% | -26 | -2% | -93*
Cc1ccc(NC2=C/C(=N\S(=O)(=O)c3cccs3)c3ccccc3C2=O)c(C)c1 | -2% | -22 | -12% | -91*
CC(C)CC(NC(=O)NC(CCC(=O)O)C(=O)O)C(=O)O (configuration not stated) | x | x | -2% | x
CCOC(=O)c1cccc(NC(=O)c2ccc(-n3cnnn3)cc2)c1 | -1% | 74* | -1% | -3
COc1ccc(C)c2sc(N(CCN(C)C)C(=O)/C=C/c3cccs3)nc12 | u | -18 | -14% | -55*
COc1cc(C=C2CCC/C(=C\c3ccc(O)c(OC)c3)C2=O)ccc1O | x | 5 | x | x
COc1cc(N(Cc2ccccc2)Cc2ccccc2)c2ncn(C(C)C)c2c1 | -3% | 5 | -2% | -30
COc1cc(/C=C(\C#N)c2nc3ccc(C)cc3[nH]2)c([N+](=O)[O-])cc1OC | 3% | -3 | -8% | -52*
O=C(Nc1ccccc1C(=O)NCCCN1CCOCC1)c1ccc(Cl)cc1 | 0% | -18 | -6% | -54*
CN1CCCC(n2nc(Cc3ccc(Cl)cc3)c3ccccc3c2=O)CC1 (configuration not stated) | 1% | -82 | -4% | -54*
COc1ccc(/C=N/n2c(=S)n(C)c3ccccc32)cc1OC | 3% | 63* | -4% | 47
O=C(Nc1cccnc1)c1cnn2c(C(F)F)cc(C3CC3)nc12 | 2% | 4 | -5% | 0
O=c1cc(COc2ncnc3ccccc23)nc2sccn12 | 0% | -1 | -3% | 0
O=C(Nc1ccc(F)cc1F)c1cc2nc(-c3ccco3)cc(C(F)(F)Cl)n2n1 | 0% | -16 | -1% | x
O=C1CCN(Cc2ccccc2)CCN1[C@H](COc1ccccc1)c1ccccc1 | 0% | -54 | -6% | -18
COC(=O)[C@@H]1[C@@H](C)N(Cc2ccccc2)C(=O)N[C@H]1c1ccccc1 | -2% | 10 | -5% | 19
CC1=Nc2ccccc2/C1=C\c1sc(Nc2ccc(C)cc2)nc1O | 4% | -14 | -1% | -54*
CC1c2ccccc2CN1NC(=O)c1ccc(Cl)c(S(N)(=O)=O)c1 (configuration not stated) | x | 51* | x | x
CCn1c(O)c(/C=N/N=C/c2ccccc2)c2ccc(C3=NNC(=O)CC3)cc21 | 2% | 7 | -3% | 21
Cc1cccc(N2CCN(C(=O)NC3CCCCC3)CC2)c1C | 1% | -4 | 5% | 3
CN(C)c1ccc(/C=C/c2cc3ccccc3cn2)cc1 | x | x | -3% | x
CSc1nnc(CNS(=O)(=O)c2ccc(F)cc2F)n1-c1ccccc1C | x | x | -1% | x
O=C(C[n+]1cccc(Br)c1)c1ccc2ccccc2c1 | x | x | 4% | x
CCN(CC)CCCNC(=O)CC1Sc2ccccc2NC1=O (configuration not stated) | -1% | -1 | -3% | -51*
CCCCNC(=O)[C@@H]1CC=C[C@@H]2CCN(Cc3ccc(OC)c(OC)c3)C(=O)[C@@H]21 | x | x | -3% | x
COc1ccc(Nc2nc(NCc3ccco3)nc(N/N=C/c3ccccc3)n2)cc1 | 2% | -6 | -2% | -51*
Cc1ccc(NC(=O)CC(=O)Nc2ccc(C)cc2C)c(C)c1 | -1% | -2 | -5% | 6
